Screens as filed in PubChem.
Sampled rows, rich in hits. Any-hit rate of the full collection: about 4.3%.
Giardia killer = Small Molecules that selectively kill Giardia lamblia: qHTS; activity change, % at 7.66 µM, hits read low; 340,000 tested, 0.15% active; Giardia lamblia trophozoite viability; in the data active = activity change below about -80%; inconclusive = between about -30% and that limit;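 note: parasites exposed to compound for two days anaerobically before the ATP read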
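Each well holds 100 Giardia trophozoites and compound. After two days (48 hrs) at 37 deg C in anaerobic conditions, ATP is quantified by luminescence.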
uPA surface inh = qHTS for Inhibitors of Cell Surface uPA Generation | AID 540303, 2011 | cell surface uPA generation assay, qHTS | Potency, µM (highest dose often 38.3 µM), actives largely listed as inhibitors | 330,000 tested, 0.31% active; active = well fitted inhibition curve with a large enough effect; inconclusive = small, poorly fitted or top-dose-only effect; inactive = no such curve, though single readings can be large or run the other way; tested in mouse RAW 264.7 cells; note: nearly all actives have a fitted effect of over 55% in size
SW480 rereplic = A quantitative high throughput screen for small molecules that induce DNA re-replication in SW480 colon adenocarcinoma cells. SW480 DNA re-replication, Hoechst DNA content imaging, 48 h. Potency, µM (series often up to 46.1 µM), usual class: activators. 340,000 tested, 1.8% active. AID 624297, 2012; note: nearly all actives have a fitted effect of over 55% in size
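Image-based DNA-content assay: after two days of treatment, nuclei were labelled with the DNA dye Hoechst and imaged, and hits were compounds raising the count of nuclei showing high fluorescence intensity.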
MCF10A rerep = A quantitative high throughput screen for small molecules that induce DNA re-replication in MCF 10a normal breast cells | MCF 10A DNA re-replication, Hoechst nuclear intensity, 48 h | Potency, µM (highest dose often 46.1 µM), actives largely listed as activators | 350,000 tested, 2.9% active | AID 624296, 2012; note: nearly all actives have a fitted effect of over 50% in size
Of the large screens only hits and unclear results are named; the others gave an inactive call. Unless noted, calls come from the whole dose curve; as a rule, active = well fitted activation curve with a large enough effect; inconclusive = small, poorly fitted or top-dose-only effect; inactive = no such curve, though single readings can be large or run the other way.

COc1ccc(NC(=O)c2sc3nc(C)cc(C)c3c2N)c(OC)c1	SW480 rereplic 15µM, MCF10A rerep inconclusive
CCc1nc(Nc2ccc(OC)cc2OC)c2oc3ccccc3c2n1	SW480 rereplic inconclusive, MCF10A rerep inconclusive
Cc1ccc(C(=O)NC(=S)Nc2cc(C(F)(F)F)ccc2Cl)cc1	SW480 rereplic inconclusive, MCF10A rerep 9.2µM
Cc1cccc(Cc2cccc(C)c2O)c1O	MCF10A rerep inconclusive
COc1ccc(-n2nc([N+](=O)[O-])c(=NCCc3ccccc3)n2O)cc1	Giardia killer inconclusive, uPA surface inh 10µM
Cc1c(C(=O)C(=O)N2c3ccccc3CC2C)c2ccccc2n1C (centres undefined)	SW480 rereplic inconclusive, MCF10A rerep inconclusive
O=C(C1CCN(S(=O)(=O)c2ccccc2)CC1)N1CCCCC1	SW480 rereplic inconclusive
COc1ccc(N2C(=O)CC(Sc3n[nH]c(-c4cccc(C)c4)n3)C2=O)cc1 (centres undefined)	none
O=C(O)CCCC(=O)N1CCOCCOCCOCCOCC1	none
CCCOc1ccc(-c2nn(-c3ccccc3)cc2/C=C2\SC(N)=NC2=O)cc1	SW480 rereplic inconclusive, MCF10A rerep 4.6µM
CCCCn1c(-c2cccc(Br)c2)nc2cc3[nH]c(=O)c(C(C)C)nc3cc21	SW480 rereplic inconclusive, MCF10A rerep 18µM
CC(=O)c1cnc(-c2cccc(Cl)c2)s1	MCF10A rerep 2.1µM
COc1cc(CNc2ccc(N3CCCC3)cc2)cc(Cl)c1OC	SW480 rereplic inconclusive, MCF10A rerep 23µM
Cc1ccc(C23CC4CC(CC(C(=O)OCC(=O)NC5CCS(=O)(=O)C5)(C4)C2)C3)cc1 (centres undefined)	none
Cc1ccc(C)c(-n2c(=O)c(C#N)cc3c(=O)n4ccccc4nc32)c1	MCF10A rerep inconclusive
Cc1cc(C)cc(NC(=O)Cn2c(=O)oc3cc(S(=O)(=O)N4CCC(C)CC4)ccc32)c1	Giardia killer inconclusive, SW480 rereplic inconclusive, MCF10A rerep 16.4µM
CC[C@H](C)[C@@H](NC(=O)O[C@@H]1C(=O)c2cc(OC)ccc2O[C@H]1c1ccc(OC)c(Br)c1)C(=O)OC	none
Cc1cccn2c(=O)c(/C=C(\C#N)C(=O)NC3CCS(=O)(=O)C3)c(N3CC(C)OC(C)C3)nc12 (centres undefined)	SW480 rereplic inconclusive, MCF10A rerep 1.84µM
Cn1c(=O)c2nc3ccccc3nc2n(C)c1=O	MCF10A rerep 0.731µM
Cc1ccc2c(Cl)c(C(=O)N/N=C/c3cccn3C)sc2c1	MCF10A rerep 20.6µM
O=C(/C=C/CCc1ccc2c(c1)OCO2)N1CCCCC1	none
NNC(=O)c1nnsc1-c1csnn1	none
COCCOC(=O)c1c(C)oc2ccc(NS(=O)(=O)c3ccccc3)cc12	none
CCOc1ccc(NS(=O)(=O)c2ccc(-c3cnc(C4CC4)o3)cc2)cc1	uPA surface inh inconclusive, MCF10A rerep 6.51µM
COc1cc2c(c(OC)c1OC)-c1ccc(N(C)CC(OC)OC)c(=O)cc1[C@@H](NC(C)=O)CC2	SW480 rereplic 1.5µM, MCF10A rerep 0.58µM
Cc1ccc(NC(=O)CSc2nnnn2-c2ccc3c(c2)OCO3)cc1C	SW480 rereplic inconclusive, MCF10A rerep 16µM
O=C(O)c1ccc(N2CCCCCC2)c(N2C(=O)c3ccccc3C2=O)c1	Giardia killer inconclusive
Cc1ccc(C)c(OCC(=O)O/N=C(\N)c2ccccn2)c1	MCF10A rerep 10µM
Cc1cccc(C(=O)N2[C@@H](C(C)C)COc3cc(Br)ccc3S2(=O)=O)c1	uPA surface inh inconclusive, MCF10A rerep 8.2µM
CCCC(=O)Nc1ccc2c(c1)nc(CN1CCN(C(=O)OCC)CC1)n2CC	uPA surface inh 3.5µM, SW480 rereplic 9.2µM, MCF10A rerep 7.3µM
CCOc1cc(CNc2ccc(N3CCCC3)cc2)cc(Cl)c1OC	SW480 rereplic 16µM, MCF10A rerep inconclusive
O=C(Nc1ccc(F)cc1)c1cc(-c2ccccn2)nc2c(Cl)cccc12	SW480 rereplic inconclusive, MCF10A rerep inconclusive
COc1ccc(-c2cc(=O)n(-c3ccc([N+](=O)[O-])cc3)[nH]2)cc1	MCF10A rerep 16.4µM
O=C(COc1ccccc1-c1ccccc1)N/N=C/c1ccc2ccccc2c1	SW480 rereplic 1.3µM, MCF10A rerep inconclusive
CC(=O)c1ccc(-n2c(=O)[nH]c(=O)c3c(N)c(C(=O)c4ccc(Cl)cc4)sc32)cc1	SW480 rereplic 18.4µM, MCF10A rerep inconclusive
CCN(Cc1ccccc1)S(=O)(=O)c1ccc(C(=O)Nc2nnc(C3CC3)o2)cc1	uPA surface inh 3.5µM, SW480 rereplic inconclusive
COCCN1C=C(C(=O)OC)C(c2ccccc2Cl)C(C(=O)OC)=C1	SW480 rereplic 21µM, MCF10A rerep 13µM
O=C(c1cccc(S(=O)(=O)NCc2ccccc2)c1)N1CCN(c2ccccc2Cl)CC1	uPA surface inh inconclusive, SW480 rereplic 16µM, MCF10A rerep inconclusive
COc1cccc(/C=C2\SC(=O)NC2=O)c1OCc1ccc(C(=O)O)cc1	none
O=[N+]([O-])c1cccc(-c2cc(-c3cc(Br)ccc3O)[nH]n2)c1	SW480 rereplic inconclusive
COC(=O)c1cc(C#N)c(N2CCN(C)CC2)nc1C	MCF10A rerep 21µM
O=C(NCCC1CCCCN1S(=O)(=O)c1ccccc1)C(=O)NCc1ccc(F)cc1 (centres undefined)	none
CCS(=O)(=O)c1ncc(Cl)c(C(=O)Nc2ccc(S(=O)(=O)N3CCC(C)CC3)cc2)n1	SW480 rereplic inconclusive, MCF10A rerep 1.84µM
CCCc1cc(NCC2CCCO2)n2c(nc3ccccc32)c1C#N (centres undefined)	SW480 rereplic inconclusive, MCF10A rerep 16µM
CCOC(=O)NC(=O)CSc1nc(C)cc(C(F)(F)F)c1C#N	none
CSC1SCC2C(=O)N(C)C(C(C)C)C(=O)OCC(NC(=O)c3cnc4ccccc4n3)C(=O)NC(C)C(=O)N(C)C1C(=O)N(C)C(C(C)C)C(=O)OCC(NC(=O)c1cnc3ccccc3n1)C(=O)NC(C)C(=O)N2C (centres undefined)	Giardia killer inconclusive
Cc1ccccc1/C=C/c1cc[n+](C)cc1	uPA surface inh inconclusive
COc1ccc(CNC(=O)CN(C(=O)c2csnn2)c2cccc3ccccc23)cc1	none
CCc1ccc(OCC(=O)Nc2ccc(-c3nc4ccccc4o3)c(O)c2)cc1	none
Nc1nc(N(Cc2ccccc2)Cc2ccccc2)nc(C(F)(F)F)n1	SW480 rereplic inconclusive, MCF10A rerep inconclusive
CSc1ccccc1NC(=O)C(C)N(C)CC(=O)N1CCN(Cc2ccccc2)CC1 (centres undefined)	none
CCOC(=O)CNC(=O)C1CCCCC1	none (no result: uPA surface inh, SW480 rereplic, MCF10A rerep)
O=C(CNc1ccccc1)N/N=C/c1ccc([N+](=O)[O-])o1	Giardia killer -105
COc1ccc(/C=C/C(=O)NC(C)CCc2ccccc2)cc1OC (centres undefined)	SW480 rereplic inconclusive
O=C(Nc1ccccc1OCc1ccccc1)c1ccccc1Br	SW480 rereplic inconclusive, MCF10A rerep 0.58µM
CCCNc1c(NS(=O)(=O)c2ccc(C3CCCCC3)cc2)c(=O)oc2ccccc12	SW480 rereplic inconclusive, MCF10A rerep 12µM
Cc1ccc2oc(-c3cccc(NC(=O)c4cc(-n5cnnc5)ccc4Cl)c3)nc2c1	SW480 rereplic inconclusive, MCF10A rerep 8.2µM
O=C(CSCc1ccccc1)Nc1ccccc1C(=O)Nc1ccc(C(=O)O)cc1	SW480 rereplic inconclusive
